In the library only some 6.2% were active in any assay of this set; here they are far more common.
SUMO Mot1 rescue = blocks SUMOylation pathway, rescuing yeast Mot1-301 growth. S. cerevisiae Mot1-301 growth rescue, ATP luminescence, 38.5C; percent above DMSO median, 100 means doubled. growth rescue, % at 18.8 µM. 320,000 compounds, 1% hits;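 active means every valid replicate shows activation above 250% relative to neutral control wells; inactive means the rest, any valid replicate at or below 250%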;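 further: OY570 slx delta 5 strain wells were the positive control but not used for scaling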
AHR activator = activators of human aryl hydrocarbon receptor; P35869; AHR-responsive luciferase reporter cells, luminescence; activation, % at 5 µM; 320,000 compounds, 2.5% hits; in the data active means activation above about 47%;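 further: 0% = vehicle wells and 100% = reference agonist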
H9c2 protect = protects H9c2 cardiomyocytes from peroxide injury; H2O2 injury protection, ATPLite, 2 h; protection from H2O2 cell death, % at 20 µM; 360,000 compounds, 0.63% hits; AID 588492;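 active means compounds giving at least 50% protection of heart cells from peroxide-induced death in the single-dose screen, raw or plate-pattern-corrected value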;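 further: 0% = DMSO wells with peroxide and 100% = DMSO wells without peroxide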
AI-2 QS mod = Vibrio harveyi AI-2 quorum sensing modulation; activity change, % at 7.5 µM; 300,000 compounds, 0.4% hits; AID 2094; Vibrio harveyi JMH597 AI-2 luminescence/OD600 ratio, 9 h; stronger effect = lower value; strain lacks LuxN and CqsS sensors; 0 = neutral-control median; in the data active means activity change below about -75%, passing the limit was not always enough; inconclusive means no clear call, values can overlap the other calls;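 further: luminescence divided by OD600 gain over 9 h not by final OD600 alone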
GRIN3A LBD mod = NR3A (human) ligand-binding domain modulation | NR3A LBD differential scanning fluorimetry, Tm shift; 0% = protein alone, 100% = glycine-bound protein | Tm shift relative to glycine control, % at 25 µM | 340,000 compounds, 2.5% hits;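 active means melting temperature shift of at least 10% of the positive control shift, at one fixed dose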
NTR1 agonist = NTR1 (human) agonism | activation, % at 20 µM | 330,000 compounds, 0.17% hits | NTR1-U2OS beta-arrestin-GFP spot imaging, agonist mode | P30989;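 active means activation at or above 40% of the spot to cytoplasm intensity ratio, with at least 20 cells analyzed; inconclusive means wells under 20 cells, flagged as cytotoxic or low count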;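 further: 0% = DMSO without peptide and 100% = 100 nM NTR1 peptide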
* = called active by the depositor; u = inconclusive; x = no result shown.

SMILES	SUMO Mot1 rescue	AHR activator	H9c2 protect	AI-2 QS mod	GRIN3A LBD mod	NTR1 agonist
O=C(/C=C/c1ccccc1Cl)Nc1ccncc1	3.9	-3.1	-9.6	69.2	6.6	-0.1
Cc1cc(N2CCOCC2)nc2ccc(NC(=S)N3CCN(c4ccccc4)CC3)cc12	340.3*	25.3	0.1	19.5	-12.4	4.9
O=C(Nc1nccs1)c1cc(Cl)nc2ccccc12	-5.9	68.0*	-3.3	22.7	-2.1	0.3
Cc1ccc(C(=O)Nc2ccncc2)cc1[N+](=O)[O-]	23.2	-1.6	-7.9	5.1	2.0	-0.2
Oc1ccc(C=Nc2cccc3ccccc23)c(O)c1	19.1	21.8	-4.8	14.4	-2.2	1.0
O=C(Nc1cccc(-c2cn3ccccc3n2)c1)c1cccc(Cl)c1	56.6	-10.6	-26.9	21.7	15.8*	38.8
COc1ccc(Cl)cc1NC(=O)c1[nH]c(C)c(C(C)=O)c1C	-3.6	67.6*	4.1	10.6	0.4	-0.8
COc1ccccc1/C=N/NC(=O)c1nnn(-c2nonc2N)c1CN(C)c1ccccc1	5.6	6.9	11.0	7.2	3.9	1.3
OCCCCNCc1cc(Br)ccc1OCc1ccccc1	4.2	-0.3	-5.8	19.8	-3.5	1.5
CN(C)c1ccc(N=Nc2cccc3ccoc23)cc1	494.2	14.4	-8.0	-1.5	22.2*	1.8
CCc1ccc(NC(=O)c2cc(S(=O)(=O)N3CCCC3)c[nH]2)cc1	-8.7	22.8	-7.2	3.5	-3.1	-3.1
Cc1ccc(NC(=O)c2cc(N3CCOCC3)nc3ccccc23)cc1	123.7	58.1*	1.0	11.6	-1.5	0.3
COc1cc(NC(=O)c2cccc(F)c2)ccc1NC(=O)c1cc2ccccc2o1	3.2	4.1	1.0	16.2	36.0*	4.7
C[C@H](CO)N1C[C@H](C)[C@@H](CN(C)C(=O)NC2CCCCC2)Oc2c(NC(=O)Nc3ccc(C(F)(F)F)cc3)cccc2C1=O	59.4	-1.5	25.2	x	10.9*	15.3
COc1ccc(N=Nc2cc(C)ccc2O)cc1	145.7	-1.7	-25.0	7.5	4.8	8.1
O=C(CCC(=O)N1CCSc2ccccc21)NC1CCCCC1	-18.3	1.9	-7.7	-6.3	-1.0	-1.8
O=C(NNc1nc2ccccc2s1)Nc1ccc(F)cc1	-4.1	75.0*	-6.3	10.3	-12.8	0.7
CCCC(=O)Nc1nc(-c2ccccc2)ns1	38.4	69.9*	-12.4	4.5	-20.5	-3.0
COc1ccc(-c2nc(/C=C3\C(C)=Nc4ccccc43)c(O)o2)cc1	11.8	18.3	-5.2	22.6	-3.6	13.5
CCCC(=O)N1N=C(c2ccccc2)CC1c1cn(C)c2ccccc12 (centres undefined)	-17.5	31.0	2.8	22.1	14.8*	1.6
Cc1ccc(NC(=O)Cn2c([N+](=O)[O-])cnc2C)cc1Cl	-8.7	1.6	1.1	10.5	-6.0	-0.7
O=C(Nc1cccc([N+](=O)[O-])c1)c1ccc([N+](=O)[O-])o1	x	x	-23.0	x	x	x
CS(=O)(=O)NC1c2cccc3cccc(c23)C1Sc1nncn1/N=C/c1ccco1 (centres undefined)	553.3	8.4	6.8	8.1	20.1*	-1.2
Cc1ccc(NC(=O)c2nc[nH]c2C(=O)NCCCCCCNC(=O)c2[nH]cnc2C(=O)Nc2ccc(C)cc2)cc1	-14.4	0.6	81.3*	x	19.7*	7.2
CCc1nc2c(OCc3cccc(OC)c3)cccn2c1N(C)C(=O)c1ccccc1F	x	x	1.8	x	x	x
CC(=O)c1cc2cccc(OC3(C)CCN(Cc4ccc(-c5ccccn5)cc4)C3)c2o1 (centres undefined)	x	x	9.0	x	x	x
Cc1cc(Cl)ccc1OCC(=O)OCC(=O)Nc1ccc(F)c([N+](=O)[O-])c1	7.3	2.9	-5.5	x	25.7*	x
Cc1[nH]c2ccc(C(=O)OC(C)C(=O)N(C)c3ccccc3)cc2c1C (centres undefined)	9.5	8.9	-0.9	22.8	-7.3	2.8
CCC(O)c1cc2c(cc1NC(=O)c1ccc(C)cc1)OCCO2 (centres undefined)	4.7	62.7*	-11.3	4.4	-1.7	0.3
